In all, about 69,000 compounds went through this assay and about 8,600 (12%) showed an effect of 50% or more. What follows is part of a selection rich in strong results, with near analogues and random picks from the rest.

This assay has as its system Plasmodium berghei. Briefly: Screen against P. berghei liver stage (PbLuc), transformed with Luciferase, at 10uM. It is filed as functional, HepG2. The settings on record: tested at 10 uM.
As for `CC(O)CN1CCC(CNCc2cccc(C(=O)N(C)C)c2)CC1` (stereo not drawn), the INHIBITION is -38.7%.
In the case of `Fc1cccc(N2C[C@H]3CCN(c4cccnc4)C[C@H]3C2)c1`, the INHIBITION was 50.5%.
Then `O=C(CC1CC1)N[C@@H]1CN(Cc2ccc(F)cc2)C[C@@H]2CCCO[C@@H]21`, with -6.23%; and `CSc1nccc(N2CCC(NCCN3CCOCC3)CC2)n1`, with 53.6%; and `Cc1cncc(Oc2ccc(CN)cc2)n1`, with 60.5%.
Then `Cc1ncccc1NC(=O)[C@H]1C[C@@H]2CCN(Cc3nccs3)C[C@@H]2O1`, with 31.8%; and `Cc1ccsc1C(=O)N1CC[C@H]2CO[C@H](CN(C)C)[C@H]2C1`, with -47.5%; and `Cc1occc1C(=O)N1Cc2nccn2CC(CN(C)C)C1` (stereo not drawn), with 44.8%.
The value for `Cc1ccc2[nH]c(=O)cc(C(=O)NCCCn3nccc3C3CC3)c2c1` was -7.16%.
Regarding `O=C1CCN(C(=O)NCc2ccccc2Oc2ccccc2)CCN1`, the INHIBITION is reported as 11.4%.
On to `Cc1cc(C)nc(N2CCC(C(=O)Nc3n[nH]c(C)n3)CC2)n1`, for which the INHIBITION was 47.3%.
Then `c1cncc(-c2ccc3c(c2)CCC32CCN(Cc3nccs3)CC2)c1`, with 57.1%; and `COCCNC(=O)[C@@H]1C[C@@H]2CCN(c3ncccn3)C[C@H]2O1`, with 4.57%; and `CCOc1ccc(Cl)cc1C1CCCCN1` (stereo not drawn), with 54.9%.
The value for `CC(C)c1nc(C(=O)N2CCOCC2CC(=O)c2ccco2)c[nH]1` (stereo not drawn) was 9.48%; that for `Cc1cc(CN2CCCC2c2noc(C3CC3)n2)c2ccccc2n1` (stereo not drawn) was 64.5%.
Then `CCc1csc(C2CCCN(C(=O)c3ccc4[nH]nnc4c3)C2)n1` (stereo not drawn), with -10.1%; and `COCCC1(C(=O)O)CCN(c2cc(C)c3ccccc3n2)CC1`, with 62.8%.
For `O[C@@H]1CN(Cc2ccncc2)C[C@H]1Oc1ccccc1`, the INHIBITION came to 39.7%.
Then `CC1CCCN(CCNC(=O)c2ccn(-c3ccccc3)n2)C1` (stereo not drawn), with 29.4%.
Then `c1ccc(C2CCCN(c3ncnc4c3CCNC4)CC2)cc1` (stereo not drawn), with 83.9%; and `Cc1cc(C)c(CNC(=O)N2CCN(c3ccccn3)CC2)c(=O)[nH]1`, with 9.4%.
Regarding `CC(=O)NCC1CCN(C(=O)c2ccc(Sc3ccccn3)cc2)CC1`, the INHIBITION turned out to be 14.4%.
Then `CCS(=O)(=O)N1CCOC2(CCCN(c3cnccn3)C2)C1` (stereo not drawn), with -7.59%; and `Cc1occc1CN(C)C(=O)Nc1ccc(=O)n(C)c1`, with 44.3%.
Regarding `CN(C)c1nccc(N(C)Cc2nc3ccccc3n2C)n1`, the INHIBITION came out at 55.5%.
In the case of `CN1CCN(S(=O)(=O)c2ccccc2)Cc2cccnc21`, the INHIBITION is given as 14.9%.
Take `Cc1oc(C(=O)O)cc1S(=O)(=O)Nc1ccc(Br)cc1Cl`: the INHIBITION is on record as -18.8%.
With `Cn1cc(CN2CCn3c(CNC(=O)c4cccn4C)cnc3C2)cn1`, the INHIBITION stood at 2.01%.
With `CCN1CCN(c2ccc(CNC(=O)c3sccc3C)cn2)CC1`, the INHIBITION was -23.8%.
The value for `O=S(=O)(CCOc1ccc(F)cc1)Nc1cnn(CC(F)F)c1` was -6.85%; that for `O=C(c1ccco1)N1CC[C@@H]2O[C@H](COCC3CCOCC3)CC[C@@H]21` was -4.99%; that for `Cc1noc(C)c1CN1CCCC2(CCN(CC3CCCC3)C2)C1` (stereo not drawn) was 49.4%.
Then `Cc1cc(C(=O)NCc2cccnc2N2CCCC(O)C2)[nH]n1` (stereo not drawn), with 34.5%; and `Cc1nccn1CCC(=O)N1CCC2(CCC(=O)N(CC3CC3)C2)CC1`, with 42.5%; and `CC(C)(C)CN1CCC(c2nccnc2Nc2cnccn2)CC1`, with -0.232%.
Then `CCc1noc(CN(CC(=O)N2CCCCC2)c2ccc(C)cc2)n1`, with 50.1%; and `CSCc1ccc(N2CCN(c3ccc(Cl)cn3)CC2)nc1`, with 38.3%; and `COc1ccc(CC(=O)Nc2cccnc2N2CCCC2)cc1OC`, with 4.71%.
On to `CCS(=O)(=O)N1CCc2ccc(NC(=O)Nc3ccccc3C)cc21`, for which the INHIBITION was 34.5%.
The value for `Cc1ccoc1C1=NNC(=CN2CCOC(Cn3cccn3)C2)O1` (stereo not drawn) was -50.5%; that for `CCCn1cc(C(=O)NC2CCC(n3cnnc3)CC2)c(C)n1` (stereo not drawn) was 18.5%; that for `O=C(O)c1ccc(S(=O)(=O)Nc2cnn(CC(F)(F)F)c2)cc1` was 72.8%.
The value for `Cc1cccc(Cn2c3c(ccc2=O)CCN(Cc2ccoc2)CC3)n1` was 8.47%; that for `Cc1ncc(CN2CCCC(c3cc(C(F)(F)F)[nH]n3)C2)s1` (stereo not drawn) was -17.6%; that for `CCCn1cc(C(=O)NC2CCN(CC(=O)NC3CC3)CC2)c(C)n1` was 39.4%.
The value for `CC(C)c1nc(CN(C)C2CCN(CCNS(C)(=O)=O)C2)no1` (stereo not drawn) was 53.3%; that for `O=C(c1ccco1)N1C[C@H]2CN(Cc3cccc(F)c3)C(=O)[C@H]2C1` was 1.94%.
With `Cc1ccc(CN2C[C@@H]3CCCO[C@@H]3[C@H](N(C)Cc3ccco3)C2)o1`, the INHIBITION was 18.5%.
Then `Cc1nc(C2CCCN2C(=O)Cc2ccc3c(c2)OCO3)nc(O)c1C` (stereo not drawn), with 22%.
In the case of `Cn1cc(CN2CCOC(c3nccnc3-c3cccc(F)c3)C2)cn1` (stereo not drawn), the INHIBITION was determined as 23%.
The value for `Cc1nnc(CN2CCN(CCOc3ccccc3C#N)CC2)n1C` was 21.2%.
Then `CC(C)(C)n1ncc2c(=O)n(CC(=O)NCCc3ccccc3)cnc21`, with -25.4%; and `CCOc1cccc(C(=O)N2CCC(c3n[nH]c(C4CC4)n3)CC2)c1`, with 11.2%; and `O=c1cc(N2CCNCC2)cnn1CCCn1cccn1`, with 49.9%.
With `Cc1nn(CCNc2ncnc3c2NC(=O)CN3)c(C)c1Cl`, the INHIBITION worked out at 42.4%.
The value for `O=C(O)[C@@H]1CN(C(=O)c2ccc(O)cc2)C[C@H]1c1cccc(F)c1` was -19.5%; that for `CCOC1CCCN(C(=O)CCOc2ccc(C)cc2OC)C1` (stereo not drawn) was 8.59%; that for `Cc1ccnc(N2C[C@H]3CC[C@@H](C2)N(CC2CCC2)C3=O)n1` was -4.35%.
Then `CCCc1nnc(NC(=O)N2CCCC2c2ccncc2)s1` (stereo not drawn), with 59.2%; and `Cc1noc(C)c1CN1C[C@@H]2C[C@H](C(=O)NCC3CC3)N(C)[C@@H]2C1`, with 26%.
On to `O=C(NC1CCC1)[C@H]1C[C@H]2CN(S(=O)(=O)c3ccccc3)C[C@@H]1O2`, for which the INHIBITION was found to be 51.2%.
Then `CCn1nc(C)c2nc(C)nc(NCCCn3cccn3)c21`, with 39.1%.
Turning to `CCS(=O)(=O)N1CCN(CCn2cccn2)c2nc(C)ccc2C1`, the INHIBITION stood at 26.3%.
As to `c1csc(CN2CCC3(CCCN3CC3CC3)CC2)n1`, the INHIBITION is reported as 33%.
As to `CCCn1nc2c(cc1=O)CN(CCN1CCCC1=O)CC2`, the INHIBITION was -7.35%.
The value for `CC(C)Oc1ccc(C(=O)N2CCCCC2Cn2cccn2)cn1` (stereo not drawn) was -21.645%.
Then `O=C(c1ncccn1)N1C[C@H]2CCC[C@@]2(COCc2cccnc2)C1`, with 45.5%.

The values are drawn from ChEMBL document CHEMBL4513216, “Probing the Open Global Health Chemical Diversity Library for Multistage-Active Starting Points for Next-Generation Antimalarials” (ACS Infect Dis, 2020).
